A selection: hits, their analogues and other compounds. The true share with any hit is near 4.1%.
DAX1 inh-1 = inhibitors of DAX1 repression of SF-1 activated StAR promoter; 370,000 compounds, 1.1% hits; HEK293T StAR-luciferase reporter, SF-1/DAX-1 repression relief; inhibition, % at 6.8 µM;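 active = inhibition above the mean over all tested compounds plus 3 SD, cut at about 3.6% in these data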;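 also: 0% = DAX-1 cells with DMSO and 100% = cells lacking DAX-1 with DMSO; higher inhibition means more luminescence from relief of DAX-1 repression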
DAX1 inh-2 = inhibits human nuclear receptor DAX1; P51843; 340,000 compounds, 0.99% hits; HEK293 Gal4-DAX1 luciferase reporter, luminescence; inhibition, % at 6.75 µM;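 active = inhibition above the mean over all tested compounds plus 3 SD, cut at about 4.2% in these data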;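 also: 0% = DAX1-transfected cells with DMSO and 100% = empty-vector control cells with DMSO; inhibition shows as a rise in luminescence from relieved DAX1 repression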
Target sequence (P51843 207-470 limits assumed): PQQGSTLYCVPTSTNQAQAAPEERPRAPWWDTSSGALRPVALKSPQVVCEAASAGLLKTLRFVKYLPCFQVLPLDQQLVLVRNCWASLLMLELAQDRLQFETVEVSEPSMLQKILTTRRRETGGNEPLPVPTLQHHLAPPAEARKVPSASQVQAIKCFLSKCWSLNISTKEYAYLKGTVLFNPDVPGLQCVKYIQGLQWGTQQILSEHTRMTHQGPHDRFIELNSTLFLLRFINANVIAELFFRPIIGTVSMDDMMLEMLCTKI
hgDAF-12 ag = activates the H. glycines DAF-12 receptor ligand-binding domain; HEK293 GAL4-hgDAF12 UAS-luciferase reporter, agonist luminescence; normalized to butyrate control; 370,000 compounds, 1.8% hits; activation, % at 6.8 µM;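 active = activation above a cutoff set at the mean of all screened compounds plus 3 SD, cut at about 10% in these data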;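 also: 0% = DMSO wells and 100% = sodium butyrate wells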
ssDAF-12 act = activates DAF-12 receptor from parasite S. stercoralis. HEK293 ssDAF-12/GRIP1 lit1-tk-luc reporter, luminescence; % of 3 µM dafachronic acid response. activation, % at 6.8 µM. 370,000 compounds, 1% hits;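 active = activation above the mean over all tested compounds plus 3 SD, cut at about 0.9% in these data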;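 also: 0% = DMSO-only wells and 100% = 3 µM delta7-dafachronic acid wells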
hcDAF-12 act = H. contortus DAF-12 activation, primary screen; HEK293 hcDAF-12 lit1-tk-luc reporter, luminescence; 0% DMSO, 100% Δ7-dafachronic acid; activation, % at 6.8 µM; 370,000 compounds, 1.4% hits; AID 652067;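 active = activation above the mean of all tested compounds plus 3 SD, cut at about 5.5% in these data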;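 also: 100% = response to 3 µM Δ7-dafachronic acid high control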
* hit, by the source's call.

CCOc1ccc(OCc2cccc(C(=O)N3CCCC3)c2)cc1 was read as DAX1 inh-1 4.2*, DAX1 inh-2 -3, hgDAF-12 ag 10, ssDAF-12 act -1 and hcDAF-12 act 3.
For Nc1ccc2c(=O)[nH][nH]c(=O)c2c1 the results were DAX1 inh-1 -1, DAX1 inh-2 -1, hgDAF-12 ag 3, ssDAF-12 act 0 and hcDAF-12 act -2.
For COc1ccc(-c2nc3ccc(N4CCN(C)CC4)cc3c(=O)[nH]2)cc1 the results were DAX1 inh-1 1, DAX1 inh-2 5.0*, hgDAF-12 ag 5, ssDAF-12 act -1 and hcDAF-12 act -1.
For O=c1cc(-c2ccc(O)cc2)oc2ccc(O)cc12 the results were DAX1 inh-1 2, DAX1 inh-2 0, hgDAF-12 ag 13*, ssDAF-12 act 0 and hcDAF-12 act 2.
`O=C1Nc2ccc(Br)cc2/C1=C/C1CC=CCC1` (centres undefined) gave DAX1 inh-1 -1, DAX1 inh-2 0, hgDAF-12 ag 3, ssDAF-12 act 1.0* and hcDAF-12 act 2.
Screening CC(C(=O)NCC1CCCO1)c1ccc([N+](=O)[O-])cc1 (centres undefined) returned DAX1 inh-1 0, DAX1 inh-2 5.0*, hgDAF-12 ag -3, ssDAF-12 act -2 and hcDAF-12 act 0.
For CSc1nc(N)n2nccc2n1 the results were DAX1 inh-1 0, hgDAF-12 ag 0, ssDAF-12 act -1 and hcDAF-12 act 6.2*.
For Cn1ncc([N+](=O)[O-])c1C(=O)NC1CCCCC1 the results were DAX1 inh-1 -1, DAX1 inh-2 -1, hgDAF-12 ag -1, ssDAF-12 act -1 and hcDAF-12 act 1.
COc1cc(/C=C2\C(=N)N3N=C(C)SC3=NC2=O)cc(Cl)c1OCCOc1ccc(NC(C)=O)cc1 was read as DAX1 inh-1 0, DAX1 inh-2 2, hgDAF-12 ag -2, ssDAF-12 act -1 and hcDAF-12 act -2.
For COC(=O)c1ccc(Nc2c([N+](=O)[O-])c(=O)oc3ccccc23)cc1 the results were DAX1 inh-1 0, DAX1 inh-2 2, hgDAF-12 ag -1, ssDAF-12 act -1 and hcDAF-12 act -1.
O=C1Nc2ccc(Br)cc2/C1=C/C(=O)c1ccc2c(c1)OCO2 was read as DAX1 inh-1 0, DAX1 inh-2 1, hgDAF-12 ag 3, ssDAF-12 act 0 and hcDAF-12 act 1.
Screening CC(=O)Nc1ccc(S(=O)(=O)N2CCN(c3ncccn3)CC2)cc1 returned DAX1 inh-1 -1, DAX1 inh-2 6.0*, hgDAF-12 ag 1, ssDAF-12 act -2 and hcDAF-12 act 0.
Cc1ccccc1CNC(=O)Nc1ccc(Cl)cc1 was read as DAX1 inh-1 0, DAX1 inh-2 5.5*, hgDAF-12 ag 3, ssDAF-12 act -1 and hcDAF-12 act 0.
For CCc1cccc(NC2c3ccccc3C(=O)N2c2ccc(C)cn2)c1 (centres undefined) the results were DAX1 inh-1 3, DAX1 inh-2 2, hgDAF-12 ag 12*, ssDAF-12 act 0 and hcDAF-12 act 4.
O=S1(=O)c2ccc(N3CC[C@@H](O)C3)cc2O[C@H]2CCN1C2 was read as DAX1 inh-1 -1, hgDAF-12 ag 3, ssDAF-12 act 0 and hcDAF-12 act -2.
`COC(=O)[C@]12C[C@H](CC(=O)NCCC(C)C)C(=O)N(Cc3ccc(Cl)cc3Cl)C1=C[C@H](COCc1ccccc1)O[C@@H]2C` gave DAX1 inh-1 -1, hgDAF-12 ag 1, ssDAF-12 act -1 and hcDAF-12 act -1.
COc1ccccc1/C=C/C(=O)c1ccccc1 was read as DAX1 inh-1 0, DAX1 inh-2 0, hgDAF-12 ag 13*, ssDAF-12 act 0 and hcDAF-12 act 1.
For Cc1ccc(C)c(CN2CCC(CNC(=O)Nc3ccc(Cl)cc3)CC2)c1 the results were DAX1 inh-1 0, DAX1 inh-2 6.2*, hgDAF-12 ag 1, ssDAF-12 act -1 and hcDAF-12 act -1.
`CCOc1ccc(-c2cc(C(=O)O)c3ccccc3n2)cc1` gave DAX1 inh-1 3, DAX1 inh-2 -1, hgDAF-12 ag 11*, ssDAF-12 act 0 and hcDAF-12 act 5.
For Cc1ccnc(NC(=O)CNC(=O)c2ccco2)c1 the results were DAX1 inh-1 3.8*, DAX1 inh-2 0, hgDAF-12 ag 1, ssDAF-12 act 0 and hcDAF-12 act 0.
